Assay results: PubChem BioAssay AID720631 (The Scripps Research Institute Molecular Screening Center, 2013)
Some of the results follow. Activity calls are given as the source filed them.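 How the source made its calls: active means inhibition above the mean of compounds lying within the control limits plus 3 SD (cut at about 16% in these data); inactive means the rest.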

Target: Fibrinogen beta chain (Homo sapiens) (UniProt P02675)
Experiment: inhibitors of Tn6 peptide binding to fibrin DD(E), confirmation, biochemical, fluorescence polarization, human fibrin, Tn6 probe (AID 720631);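 further: 0% = plate median of compound wells and 100% = inhibitor peptide control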
Conditions: FP displacement of TRITC-Tn6 peptide from DD(E); at 8.3 µM; stronger effect = higher value; 0% = per-plate median of test wells

Fibrinogen beta chain (Homo sapiens), sequence (P02675 whole entry, looked up): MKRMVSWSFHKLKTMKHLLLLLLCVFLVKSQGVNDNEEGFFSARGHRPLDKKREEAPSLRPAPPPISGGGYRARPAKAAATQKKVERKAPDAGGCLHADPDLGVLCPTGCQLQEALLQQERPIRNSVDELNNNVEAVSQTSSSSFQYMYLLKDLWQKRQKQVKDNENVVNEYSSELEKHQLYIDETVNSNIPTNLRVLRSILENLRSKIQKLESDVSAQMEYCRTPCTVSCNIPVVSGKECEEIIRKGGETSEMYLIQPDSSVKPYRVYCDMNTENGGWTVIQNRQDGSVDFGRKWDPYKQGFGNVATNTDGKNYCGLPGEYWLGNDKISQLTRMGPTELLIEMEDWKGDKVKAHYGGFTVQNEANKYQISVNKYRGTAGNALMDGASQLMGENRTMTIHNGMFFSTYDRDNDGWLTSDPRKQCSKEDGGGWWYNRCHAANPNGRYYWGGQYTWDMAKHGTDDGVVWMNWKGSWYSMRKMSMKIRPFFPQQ

Row | Compound | inhibition
1 | Cc1ccc(-c2nn(-c3ccccc3)cc2/C=C/C(=O)Nc2cccc(S(N)(=O)=O)c2)cc1 | 4.74% (inactive)
2 | Cc1cc(C)c2nc(NC(=O)C3CCCO3)sc2c1 (stereo unspecified) | 4.35% (inactive)
3 | O=C(CCl)NNc1cccc(Cl)n1 | 4.87% (inactive)
4 | Cc1cc2nc3c(=O)[nH]c(=O)nc-3n(C[C@H](O)[C@H](O)[C@H](O)CO)c2cc1C | 12.4% (inactive)
5 | CONc1nc2nonc2nc1NOC | -1.66% (inactive)
6 | CCOC(=O)N1CCN(Cc2nc(N)nc(Nc3ccc(C)cc3)n2)CC1 | -3.1% (inactive)
7 | Cc1cc2ccccc2n1CCNC(=O)COc1ccc2ccccc2c1 | 12.1% (inactive)
8 | O=C(NCCNc1ccccc1[N+](=O)[O-])c1ccccc1F | -1.55% (inactive)
9 | CCc1ccccc1NC(=S)Nc1cc(OC)c(NC(=O)C(C)C)cc1OC | -4.51% (inactive)
10 | O=c1cc(Cn2nnc(-c3ccc(Cl)cc3)n2)nc2sccn12 | -6.19% (inactive)
11 | CCOCC(=O)NCc1ccc2c(c1)cc(C)n2C | 0.62% (inactive)
12 | COc1ccc(Nc2nc(-c3cccnc3)nc3ccccc23)cn1 | -6.63% (inactive)
13 | Cc1ccc(-c2nc(C)sc2CC(=O)O)cc1 | 1.06% (inactive)
14 | Cc1nnsc1S(=O)(=O)Cc1ccccc1Cl | -10.5% (inactive)
15 | COc1ccc(Nc2nc(-c3ccccc3)cs2)cc1 | -0.61% (inactive)
16 | Cc1cc2cc(CNC(=O)c3ccc(S(=O)(=O)N4CCOCC4)cc3)ccc2[nH]1 | -6.87% (inactive)
17 | CCC1C(=O)NCCN1C(=O)c1ccc2nc(Cc3ccc(OC)cc3)oc2c1 (stereo unspecified) | -13.1% (inactive)
18 | O=C(Nc1cccc(-c2nc3ccccc3[nH]2)c1)c1ccc(C(=O)Nc2cccc(-c3nc4ccccc4[nH]3)c2)cc1 | 29.2% (active)
19 | COc1cc(NC(=O)c2ccc(CNc3c(N4CCCC4)c(=O)c3=O)cc2)cc(OC)c1OC | -4.66% (inactive)
20 | Oc1ccc(N=Cc2sc3ccccc3c2Cl)cc1 | -11.2% (inactive)
21 | Cc1ccc(NC(=O)CN2CCc3ccccc3C2)cc1 | -6.7% (inactive)
22 | Cc1nn(C)cc1N1C(=O)c2cccc3c(N)ccc(c23)C1=O | 1.67% (inactive)
23 | CCc1cc(-c2nnc(SCC(=O)NC3CC3)n2C)cs1 | 2.54% (inactive)
24 | CN1c2ccc(C=O)c3c(C=O)ccc(c23)N(C)C1(C)C | -6.98% (inactive)
25 | COc1ccc(N2C(=O)NC(NS(=O)(=O)c3ccc(Cl)cc3)(C(F)(F)F)C2=O)cc1 (stereo unspecified) | 1.83% (inactive)
26 | O=c1[nH]n(-c2ccc([N+](=O)[O-])cc2)c(=O)c2ccccc12 | 12.3% (inactive)
